{"source": "PubChem BioAssay AID588814", "about": "(The Scripps Research Institute Molecular Screening Center, 2011)", "note": "Values joined by “and” are separate entries in the source; they are usually repeats but may differ in a detail not shown here. Equal values may be shown once. Screen size: about 360,000 compounds; about 1,200 (0.33%) were called active. Only a selection was taken, and actives are over-represented in it overall. A number with no mark means an inactive call.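 Rule for the calls: active = activation above the run's mean compound activation plus 3 SD (cut at about 16% in these data); inactive = the rest.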"}
{"molecular_target": "Muscarinic acetylcholine receptor M1 (Homo sapiens) (UniProt P11229)", "sequence (P11229 whole entry, looked up)": "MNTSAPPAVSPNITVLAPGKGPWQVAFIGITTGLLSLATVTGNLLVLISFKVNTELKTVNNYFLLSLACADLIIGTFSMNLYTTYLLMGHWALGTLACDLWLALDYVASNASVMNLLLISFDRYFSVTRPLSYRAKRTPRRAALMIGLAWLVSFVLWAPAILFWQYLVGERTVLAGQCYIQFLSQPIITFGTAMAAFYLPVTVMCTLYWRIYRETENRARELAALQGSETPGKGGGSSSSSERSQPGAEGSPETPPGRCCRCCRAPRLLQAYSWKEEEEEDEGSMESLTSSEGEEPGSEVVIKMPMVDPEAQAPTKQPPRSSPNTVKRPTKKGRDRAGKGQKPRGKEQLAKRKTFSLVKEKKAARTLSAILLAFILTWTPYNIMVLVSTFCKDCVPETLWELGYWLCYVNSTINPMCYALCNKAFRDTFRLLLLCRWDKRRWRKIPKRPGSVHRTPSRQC", "assay": "human M1 muscarinic receptor agonists, primary screen, Fluo-8 calcium fluorescence, CHO-K1 cells, HTS (AID 588814);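 note: peak over basal fluorescence ratio within a 140 s kinetic read after compound addition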", "details": "CHO-K1 hM1, Fluo-8 calcium fluorescence, agonist mode; at 3 µM; active compounds read high; 0% DMSO, 100% acetylcholine EC100"}
{"molecule": "CCc1nc2c(OCCOc3ccccc3)cccn2c1N(C=O)Cc1ccc(OC)cc1", "activation": "-6.89%"}
{"molecule": "CCOc1ccc(Cn2nnc(C(=O)Nc3ccc(OC)cc3OC)c2N)cc1", "activation": "17.4% (active)"}
{"molecule": "CCN1CCc2nc(NC(=O)c3cc(F)c(F)cc3Cl)sc2C1", "activation": "-7.11%"}
{"molecule": "c1ccc(CCC2=NCCn3cccc32)cc1", "activation": "-1.99% and -6.48%"}
{"molecule": "CCN(CC)C(=O)C1=C(C)N(Cc2ccc(OC)cc2)C(=O)C(CC(=O)NCCCCc2ccccc2)C1", "note": "(configuration not stated)", "activation": "23.1% (active)"}
{"molecule": "CC(=O)Nc1ccc(OC(=O)COc2ccc(Br)cc2)cc1", "activation": "-5.95%"}
{"molecule": "Cc1ccc(S(=O)(=O)Oc2ccc(/C=N/NC(=O)c3c(Cl)cnn3C)cc2)cc1", "activation": "-4.49%"}
{"molecule": "COc1cccc(CNC(=O)c2nnn(CC(=O)Nc3cc(Cl)ccc3C)c2N)c1", "activation": "2.49%"}
{"molecule": "CCCCN1CC(COCc2ccccc2)OCCS1(=O)=O", "note": "(configuration not stated)", "activation": "-4.53%"}
{"molecule": "CCN1CCN(c2cc3nc(C)n(Cc4ccccc4)c(=O)c3cc2NC(=O)c2ccccc2F)CC1", "activation": "-9.45%"}
{"molecule": "COC(=O)c1cc(C(=O)NC(C)C2CC3CCC2C3)cc([N+](=O)[O-])c1", "note": "(configuration not stated)", "activation": "-7.37%"}
{"molecule": "Cc1sc(NC(=O)C2=COCCO2)c(C#N)c1C", "activation": "-6.11%"}
{"molecule": "Cc1ccc(NS(=O)(=O)c2cc3c(cc2Br)NC(=O)CO3)cc1C", "activation": "21.6% (active)"}
{"molecule": "CCOC(=O)N(Cc1ccccc1)C1CC1", "activation": "-2.66%"}
{"molecule": "COc1ccc(CCC(=O)OCC(=O)Nc2ccc(C)c(S(=O)(=O)N(C)C)c2)cc1", "activation": "-1.39%"}
{"molecule": "Cc1occc1-c1nnc(SCC(=O)NC2(C#N)CCCC2)n1C", "activation": "-1.84%"}
{"molecule": "N#C/C(=C/c1ccc(N2CCCCC2)o1)C(=O)NCCc1c[nH]c2ccccc12", "activation": "28.4% (active)"}
{"molecule": "CCn1c(COc2c(C)cccc2C)nnc1SCc1nc2ccccc2c(=O)[nH]1", "activation": "-4.55%"}
{"molecule": "CCC(C(=O)Nc1ccc(C(C)C)cc1)c1ccccc1", "note": "(configuration not stated)", "activation": "29.4% (active)"}
{"molecule": "CN(CCO)C(=O)c1nc[nH]c1C(=O)N(C)Cc1ccccc1", "activation": "-4.9%"}
{"molecule": "COc1ccc(C(=O)/C=C/Nc2ccccn2)cc1", "activation": "55% (active)"}
{"molecule": "COc1ccccc1S(=O)(=O)c1c(C)cc(C)[nH]c1=O", "activation": "-1.5%"}
{"molecule": "CC1(c2ccc(Cl)cc2)NC(=O)N(CC(=O)c2ccc3c(c2)OCO3)C1=O", "note": "(configuration not stated)", "activation": "20.6% (active)"}
{"molecule": "CCC(=O)c1ccc(OCC(=O)OCC(=O)N2CCc3ccccc3C2)cc1", "activation": "-1.8%"}
{"molecule": "COc1cc(OC)cc(C(=O)N[C@H](C(=O)OCC(=O)NC(C)c2ccccc2)C(C)C)c1", "note": "(some centres not stated)", "activation": "18.7% (active)"}
{"molecule": "Cc1ccc(C2(C)NC(=O)N(CC(=O)N3CC(=O)Nc4ccccc43)C2=O)cc1", "note": "(configuration not stated)", "activation": "-1.27%"}
{"molecule": "O=C(N/N=C1\\CCSC1)c1cc(Cl)ccc1O", "activation": "-0.13%"}
{"molecule": "CCc1nc2ccc(C(=O)N(C)CCN(C)C)cn2c1N(CC)CCOC", "activation": "-6.84%"}
{"molecule": "Cc1ccc(/C=N/NC(=O)C(NC(=O)c2ccccc2)c2n[nH]c(=O)c3ccccc23)cc1", "note": "(configuration not stated)", "activation": "-2.92%"}
{"molecule": "CC(C)C[C@H]1CN=C(Nc2ccccc2)N1CC1CCCCC1", "activation": "-8.04%"}
{"molecule": "COc1cc(OC)c(N2CC(C(=O)Nc3cc(Cl)ccc3N3CCOCC3)CC2=O)cc1Cl", "note": "(configuration not stated)", "activation": "-5.02%"}
{"molecule": "CC(=O)Nc1cc(-c2ccccc2F)cn2c(-c3cccc(C(F)(F)F)c3)cnc12", "activation": "-3.25%"}
{"molecule": "COc1ccc(C(=O)NNC(=S)NC(=O)c2ccccc2)cc1", "activation": "34.3% (active)"}
{"molecule": "COc1cc(OC)cc(C(=O)NC(C(=O)N2CCC2)C(C)C)c1", "note": "(configuration not stated)", "activation": "-2.4%"}
{"molecule": "C[C@]12CCC(=O)C=C1C=CC1C2CC[C@@]2(C)C1CC[C@@]21CCC(=O)O1", "note": "(some centres not stated)", "activation": "-6.36%"}
{"molecule": "COc1ccc(CCCc2nnc(SCc3nc4ccccc4c(=O)[nH]3)n2C)cc1", "activation": "-15.5%"}
{"molecule": "COc1ccc(C2(C)NC(=O)N(CC(=O)c3ccc4c(c3)OCO4)C2=O)cc1", "note": "(configuration not stated)", "activation": "10.2%"}
{"molecule": "COc1cccc(NC(=O)N(C)C[C@@H]2Oc3ncc(Br)cc3C(=O)N([C@@H](C)CO)C[C@H]2C)c1", "activation": "-2.37%"}
{"molecule": "Cc1ccc(O)c(-c2cc(C(=O)NCc3ccccc3)[nH]n2)c1", "activation": "-5.25%"}
{"molecule": "O=C(CNc1cccc(S(=O)(=O)N2CCCCC2)c1)Nc1ccccc1F", "activation": "2.04%"}
{"molecule": "CCCc1nc2c(c(=O)c3ccccc3n2C)c(=O)n1C1CCCCCC1", "activation": "55.4% (active)"}
{"molecule": "O=C(c1ccccc1)c1cccn1CC(=O)N1CCN(c2ccc(F)cc2)CC1", "activation": "0.36%"}
{"molecule": "COc1ccc(OC)c(NC(=O)c2cc(-c3cc(F)ccc3OCC3CCCO3)n[nH]2)c1", "note": "(configuration not stated)", "activation": "-6.22%"}
{"molecule": "COc1ccc(CN2C(=O)C(CC(=O)NCCCCc3ccccc3)CC(C(=O)N3CCOCC3)=C2C)cc1", "note": "(configuration not stated)", "activation": "3.01%"}
{"molecule": "C=CCNC(=S)N1CCc2[nH]c3ccccc3c2C1", "activation": "2.34%"}
{"molecule": "CC(C)(C)OC(=O)NC(Cc1ccccc1)C(=O)NC(CSC1CCCCO1)C(=O)NN", "note": "(configuration not stated)", "activation": "-3.12%"}
{"molecule": "O=C(NNC(=S)NC(=O)c1cn(-c2ccccc2)nc1-c1ccccc1)c1ccncc1", "activation": "16.6% (active)"}
{"molecule": "NC(=O)C1CCN(C(=O)c2cn(-c3ccccc3)nc2-c2cccnc2)CC1", "activation": "-0.33%"}
{"molecule": "O=C(CC1SCCNC1=O)Nc1ccc(Cl)cc1", "note": "(configuration not stated)", "activation": "-4.53%"}
{"molecule": "N#CC1(NC(=O)COC(=O)CCN=C2NS(=O)(=O)c3ccccc32)CCCCC1", "activation": "-0.14%"}
{"molecule": "CCCC1C(c2ccccc2)C(C#N)(C#N)C2(C#N)CC1(N)NC2=O", "note": "(configuration not stated)", "activation": "-0.06%"}
{"molecule": "COC(=O)c1ccc(CNC(=O)C2CCC(=O)N(Cc3cccc(F)c3)C2)cc1", "note": "(configuration not stated)", "activation": "-0.82%"}
{"molecule": "CCN(CC)c1ccc2oc(=O)c(C)nc2c1", "activation": "49% (active)"}
{"molecule": "Cc1nc([N+](=O)[O-])c(NCCCO)n1Cc1ccccc1", "activation": "-5.22%"}
{"molecule": "CN(CCc1ccccc1)C(=O)c1cccc(NC(=O)Cc2cccc(NC(=O)C3CCCN(C(=O)CCc4ccccc4)C3)c2)c1", "note": "(configuration not stated)", "activation": "-7.79%"}
{"molecule": "Cn1nc(C(F)(F)F)c2cc(NC(=O)OCC(C)(C)C)sc21", "activation": "-6.85%"}
{"molecule": "Cc1nc(C(F)(F)F)ccc1C(=O)N1CCC1(C)C(=O)NS(=O)(=O)c1ccccc1Cl", "note": "(configuration not stated)", "activation": "-0.92%"}
{"molecule": "Cc1cc(Br)cn2c(Cc3ccsc3)c(-c3ccc(C#N)cc3)nc12", "activation": "-1.39%"}
{"molecule": "Cc1cc(SCC(=O)NCCN2C(=O)CSC2=O)nc2ccccc12", "activation": "-9.92%"}
{"molecule": "CCc1nc2c(OCCC3CCCCC3)cccn2c1N(C)C(=O)c1ccco1", "activation": "-9.74%"}
{"molecule": "CC(NC(=O)Nc1ccccc1)c1ccccc1", "note": "(configuration not stated)", "activation": "-4.05%"}
{"molecule": "COc1ccc(C)cc1-n1nnnc1SCc1nc2ccccc2c(=O)[nH]1", "activation": "16.2% (active)"}
{"molecule": "COC(=O)c1ccc(CN2CCCC(C(=O)Nc3cccc(-n4cnnn4)c3)C2)cc1", "note": "(configuration not stated)", "activation": "37.4% (active)"}
{"molecule": "O=C(Nc1ccc2ccccc2c1)/C(=C\\c1ccc2c(c1)OCO2)NC(=O)c1ccco1", "activation": "-10.2%"}
{"molecule": "CCCc1cc(=O)[nH]c(SCC(=O)Nc2ccc(S(=O)(=O)N3CCCC3)cc2)n1", "activation": "-4.58%"}
{"molecule": "COc1ccc(CCNC(=O)/C(C#N)=C2\\N=C(NC(=O)c3cccs3)c3ccccc32)cc1", "activation": "0.74%"}
{"molecule": "Cn1cccc1C(=O)NNC(=O)COc1ccc(Br)cc1", "activation": "-2.51%"}
{"molecule": "Cc1ccc(NS(=O)(=O)c2ccc3c(c2)NC(=O)CO3)cc1", "activation": "2.14%"}
{"molecule": "CCN(CC)c1ccc(S(=O)(=O)N2CCOCC2)cc1NC(=O)CSc1cccc[n+]1[O-]", "activation": "-5.92%"}
{"molecule": "CC(C)c1ccc(NC(=O)Cn2ncc3ccccc32)cc1", "activation": "-2.42%"}
{"molecule": "COc1ccc(Cl)cc1NC(=O)CN(C)C(=O)CCCc1c[nH]c2ccccc12", "activation": "-1.46%"}
{"molecule": "COc1cc(OC)cc(C(=O)NCC(=O)OCC(=O)NC(C)CCc2ccccc2)c1", "note": "(configuration not stated)", "activation": "-5.47%"}
{"molecule": "O=S(=O)(c1cccs1)N1CCN(CCOc2ccccc2)CC1", "activation": "-2.7%"}
{"molecule": "CCOc1ccc(C(=O)NC(C(=O)NCc2ccccn2)C(C)C)cc1", "note": "(configuration not stated)", "activation": "-5.01%"}
{"molecule": "CC1Cc2ccccc2N1CC(=O)Nc1ccc2c(c1)OC(F)(F)O2", "note": "(configuration not stated)", "activation": "-7.22%"}
{"molecule": "O=C1NCCn2nc3ccccc3c21", "activation": "-2.22%"}
{"molecule": "O=C(NCCCN1CCCC1=O)C(=O)NCC1OCCN1S(=O)(=O)c1ccc(Br)cc1", "note": "(configuration not stated)", "activation": "-4.08%"}
{"molecule": "O=C1c2ccccc2NC(c2ccccn2)N1NS(=O)(=O)c1ccccc1", "note": "(configuration not stated)", "activation": "0.48%"}
{"molecule": "CCOC1=C2[C@@H](CN(S(=O)(=O)c3ccc(C)cc3)[C@H]2c2ccccc2F)[C@H]2C(=O)N(Cc3ccccc3)C(=O)[C@H]2C1", "activation": "-5.09%"}
{"molecule": "Cn1cc(C2OC(=O)c3ccccc32)c2ccccc21", "note": "(configuration not stated)", "activation": "0.52%"}
{"molecule": "COC(=O)c1ccc(CSc2ccc3nnc(-c4ccccc4)n3n2)o1", "activation": "-7.9%"}
{"molecule": "Cc1cc(NC(=O)CSc2nc3c(cc2C#N)CCCCC3)no1", "activation": "-4.15%"}
{"molecule": "Cc1cc(C)c(/C=C2\\C(=O)Nc3ccccc32)[nH]1", "activation": "26.4% (active)"}
{"molecule": "CC(C[N+](C)(C)C)OC(N)=O", "note": "(configuration not stated)", "activation": "87.5% (active)"}
{"molecule": "CCc1nc2ccc(C(=O)Nc3ccc(OC)c(OC)c3)cn2c1N(C)C(=O)c1cccc(OC)c1", "activation": "-2.95%"}
{"molecule": "COc1ccc(CCNc2ncnc3nc[nH]c23)cc1OC", "activation": "3.98%"}
{"molecule": "COc1ccc(C2/C(=C(/O)c3ccc4c(c3)CC(C)O4)C(=O)C(=O)N2Cc2ccncc2)cc1", "note": "(configuration not stated)", "activation": "-3.47%"}
{"molecule": "CC1CCC2(CC1)NC(=O)N(CC(=O)c1ccc3c(c1)OCO3)C2=O", "note": "(configuration not stated)", "activation": "-2.81%"}
{"molecule": "NC(=O)c1ccc(NC(=O)COC(=O)c2c3c(nc4ccccc24)/C(=C\\c2ccc4c(c2)OCO4)CCC3)cc1", "activation": "38.3% (active)"}
{"molecule": "COc1ccc(NC(=O)C2(C)Cc3c(-c4cccc(NC(C)=O)c4)ccnc3O2)cc1", "note": "(configuration not stated)", "activation": "-1.09%"}
{"molecule": "COCCCNC(=O)c1cccc2c(-c3ccc(O)c(OC)c3)coc12", "activation": "0.67%"}
{"molecule": "O=C(COC(=O)/C=C/c1cn(-c2ccccc2)nc1-c1cccnc1)Nc1ccc(Cl)cc1Cl", "activation": "-5.6%"}
